Screening results: PubChem BioAssay, National Center for Advancing Translational Sciences (NCATS)
An excerpt weighted towards active compounds, which were near 8% of everything screened.
FMDV antiviral: blocks foot and mouth disease virus; FMDV antiviral cell-based qHTS; Potency, µM (top dose mostly 57.9 µM), without a hit: at the highest dose activity change, negative = inhibition, usual class: inhibitors; hit rate 1.2% among 410,000; AID 1159524; calls by dose curve; tested in HEK293T cells; further: read-out not given here; potency means the concentration at half of the fitted maximal effect; on the % scale 0 is the no-effect control and ±100 the full control effect; nearly all actives have a fitted effect of over 45% in size
LASV entry inh: blocks Lassa virus binding to or entry into cells; Lassa virus pseudotype entry inhibition, cell reporter; Potency, µM (series often up to 37.9 µM), for inactives: top-dose activity change, negative = inhibition, usual class: inhibitors; hit rate 1.2% among 300,000; AID 540256; calls by dose curve; tested in HEK293 cells; further: potency means the concentration at half of the fitted maximal effect; on the % scale 0 is the no-effect control and ±100 the full control effect; nearly all actives have a fitted effect of over 50% in size
HCMV inh: human cytomegalovirus inhibition | HFF cells, HCMV-luciferase reporter, 72 h; stronger effect = lower value | activity change, negative = inhibition, % at 57.5 µM | hit rate 4.5% among 410,000 | AID 1259415; in the data active means activity change below about -60%; inconclusive means no clear call, values can overlap the other calls; inactive means above about -39%; further: on the % scale 0 is the no-effect control and ±100 the full control effect
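Cell-based, HFFs, 1000 cells/well, 16 h 37C; cpds in DMSO + HCMV-luc, MOI 1 PFU/cell; 72 h 37C; OneGlo luminescence after 5 min RT; norm. to buffer vs Salinomycin 10uM.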
SARS PLpro yeast: inhibitors of SARS-CoV papain-like protease in yeast; S. cerevisiae expressing SARS-CoV PLpro, growth rescue; hit rate 0.19% among 330,000; Potency, µM (doses to about 32.9 µM), inactives show at the highest dose activity, positive = growth rescue, hits mostly activators; calls by dose curve; further: potency means the concentration at half of the fitted maximal effect; 0% is about no effect; nearly all actives have a fitted effect of over 55% in size
HCV inh: HCV inhibition; Huh7.5.1 HCVcc-Cre infection, luciferase reporter, 44 h; Potency, µM (highest dose often 41.8 µM), for the others: top-dose activity change, negative = inhibition, actives largely listed as inhibitors; hit rate 3.4% among 340,000; active means well fitted inhibition curve with a large enough effect; inconclusive means small, poorly fitted or top-dose-only effect, or another doubt; inactive means no such curve, though single readings can be large or run the other way; further: potency means the concentration at half of the fitted maximal effect; on the % scale 0 is the no-effect control and ±100 the full control effect
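Compounds are dispensed onto cells plated 4 h earlier at 1,000 per well, with HCVcc-Cre virus (about 0.5 moi) added next. Following 44 h of culture, luminescent signal is measured for 15 sec after 15 min with substrate at room temperature.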
MARV entry inh: Marburg virus entry inhibition; Marburg virus pseudotyped entry inhibition, cell reporter; Potency, µM (top dose mostly 37.8 µM), for inactives: at the highest dose activity change, negative = inhibition, most hits filed as inhibitors; hit rate 1.8% among 300,000; AID 540276; calls by dose curve; tested in HEK293 cells; further: potency means the concentration at half of the fitted maximal effect; on the % scale 0 is the no-effect control and ±100 the full control effect
An asterisk follows results filed as active; ? = inconclusive; / = no result shown; [ ] = remark or other dose.

SMILES	FMDV antiviral	LASV entry inh	HCMV inh	SARS PLpro yeast	HCV inh	MARV entry inh
CSc1ccc(S(=O)(=O)Nc2ccc3c4c(cccc24)CC3)cc1	-8%	-19%	-82*	-11%	?	?
COc1ccc(CNc2cc(-c3cccnc3)ncn2)c(OC)c1	-22%	/	/	/	/	/
Cc1ccc(NC(=O)NC(=O)CN2CCN(c3ccc(O)cc3)CC2)c(C)c1	-5%	-26%[46.1 µM]	-81*	-5%	?	-1%[46.1 µM]
CCCCN1CCc2nc(Nc3ccc(OC)cc3OC)ncc2C1	-12%	-11%[46.1 µM]	2	/	/	/
O=S(=O)(Nc1cccnc1)c1cccc(C(F)(F)F)c1	18%	?	10	1%	1%	-13%
CCNc1ccc(Br)cc(C(=O)/C=C/c2ccc(Cl)cc2)c1=O	?	-5%	/	-32%	?	?
COc1ccc(S(=O)(=O)NNC(=S)NCCc2ccccc2)c(OC)c1	14%	1%	4	26%	20%	-8%
CCCCn1c(-c2ccc(C)cc2)c(C)n2c3c(=O)n(C)c(=O)n(C)c3nc12	?	?	-12	/	/	/
O=C(NCc1ccco1)c1ccc2c(c1)N(Cc1ccc(F)cc1)C(=O)c1ccccc1S2=O (stereo unspecified)	-12%	-7%[46.1 µM]	9	/	/	-5%[46.1 µM]
O=C1OCC2=C1C(c1ccc(F)cc1)c1cc3c(cc1N2)OCCO3 (stereo unspecified)	-15%	?	-85*	5%	5%	-43%[46.1 µM]
COc1ccc(OC)c(C(=O)N(Cc2cc3cccc(C)c3nc2N2CCC(O)CC2)C2CC2)c1	1%	/	/	/	/	/
Cc1ccc(-c2csc3nnc(SCC(=O)Nc4nsc(-c5ccccc5)n4)n23)cc1	?	-5%	?	/	?	-4%
O=C(c1cc2nc(-c3ccccc3)cc(-c3ccccc3)n2n1)N1CCCC1	45%	-17%[46.1 µM]	1	13%	?	?
Cc1cccc2cc(C#N)c(SCC#N)nc12	-24%	/	-67*	0%	4%	/
CN(Cc1ccco1)C(=O)c1cc(NC(=O)C2CCC2)c2c(c1)nc(-c1ccncc1)n2C	1%	/	/	/	/	/
COc1cc(/C=C/[N+](=O)[O-])ccc1O	?	-20%	-104*	-79%	8%	-22%
COc1cc2c(-c3ccc4[nH]ccc4c3)c(-c3ccc(C#N)cc3)oc(=O)c2cc1OC	-10%	/	-25	-17%	11µM*	-1%
O=[N+]([O-])c1ccc(N/N=C2\CC3CC=CC23)cc1 (stereo unspecified)	40%	/	-13	-15%	22µM*	/
Cc1nn(C(C)C)c(C)c1CN1CCC(C(=O)Nc2cccc(-c3cccc(F)c3)c2)CC1	-17%	/	30	-6%	10µM*	/
CCN(CC(=O)Nc1ccc(N2CCOCC2)cc1)C(=O)COc1ccccc1OC	41%	5%	34	1%	23%	?
CCCS(=O)(=O)NC(=O)C1(C)CCCN(C(=O)CCc2ccccc2)C1 (stereo unspecified)	/	/	-65*	/	/	/
CC(C)(C)OC(=O)N1CCC(c2c(C(=O)N3CCN(C4CCCCC4)CC3)cnn2-c2ccc(F)cc2)CC1	-9%	?	-26	21%	0%	28%[46.1 µM]
OCc1cn(-c2ccccc2)nc1-c1ccc2c(c1)OCCO2	-19%	?	81	-18%	11µM*	?
Cn1c(/C(C#N)=C/c2ccncc2)nc2ccccc21	16µM*	/	12	1%	-2%	/
Cc1cccc(C)c1NC(=O)CN(C)C(=O)c1cccc(S(=O)(=O)N2CCN(c3ccccc3)CC2)c1	-7%	-25%	-8	1%	/	-7%
COc1cc(/C=N/N2CCOCC2)ccc1OCc1ccccc1	0%	-4%	-105*	-6%	-19%	?
Cc1noc(C(=O)Nc2cccc(O)c2)c1Cl	10%	-1%	0	-5%	7%	13%
O=C(NC(=S)NC1CCCCC1)c1ccccc1	86%	?	-98*	18%	4%	21%
O=C(COC(=O)c1ccc(S(=O)(=O)N2CCOCC2)cc1)Nc1nc(-c2ccccc2)cs1	11%	10%	2	9%	10%	-1%
O=C(Cc1ccccc1)N/N=C/c1ccccc1OCc1ccc(Cl)cc1	8%	-25%	6	3%	?	24%
